This note sets out measurements from PubChem BioAssay AID1220 (Sanford-Burnham Center for Chemical Genomics, 2008).

A word on the inhibition: it is the drop in the measured response relative to a control, in per cent.

Screen size: about 190,000 compounds; about 1,300 (0.68%) were called active. The sample holds actives, similar compounds and a random draw of the others, so the mix is not that of the screen. Unmarked numbers belong to inactive results. Rule as the data show it: active = inhibition above about 50%; inactive = the rest.

The target in the test is Mannose-6-phosphate isomerase (Homo sapiens) (UniProt P34949). The experiment in a line: human PMI inhibitors, high substrate, primary screen, biochemical, fluorescence intensity, high mannose 6-phosphate (AID 1220). The conditions noted are these: recombinant PMI enzyme, coupled fluorescence intensity; at 20 µM; hits give high values.
Mannose-6-phosphate isomerase (Homo sapiens), sequence (P34949 whole entry, looked up): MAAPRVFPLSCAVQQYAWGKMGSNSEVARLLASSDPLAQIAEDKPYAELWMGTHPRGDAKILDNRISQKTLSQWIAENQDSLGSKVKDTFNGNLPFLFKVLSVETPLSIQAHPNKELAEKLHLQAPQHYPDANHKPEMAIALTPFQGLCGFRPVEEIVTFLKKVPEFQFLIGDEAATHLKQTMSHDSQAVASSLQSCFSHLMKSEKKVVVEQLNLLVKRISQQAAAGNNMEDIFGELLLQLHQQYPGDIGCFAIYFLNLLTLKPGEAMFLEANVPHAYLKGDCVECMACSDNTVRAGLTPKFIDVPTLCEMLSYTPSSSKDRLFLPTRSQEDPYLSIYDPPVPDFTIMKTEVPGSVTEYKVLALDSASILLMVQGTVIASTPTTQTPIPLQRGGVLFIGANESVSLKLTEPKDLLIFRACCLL
`O=C1NC(=Nc2ccccc2)c2ccc([N+](=O)[O-])cc21`: the inhibition is -7.3%. On to `Cc1ccc2c(Cl)cc(Cl)c(OCC(=O)O)c2n1`, for which the inhibition was 9.9%. In the case of `Cc1ccc(Cc2cnc(NC(=O)/C(C#N)=C/c3ccc(-c4ccccc4[N+](=O)[O-])o3)s2)cc1` it was 30.3%. `Cc1cc(C)n(/N=C\c2c(O)ccc3ccccc23)c(=O)c1C(N)=O`: the inhibition is 22.5%. Turning to `O=C(/C=C/c1ccc2c(c1)OCO2)NCCSCc1ccc(Cl)cc1Cl`, the inhibition is 12.8%. On to `Cc1ccc(/C=C2\C(=O)Nc3ccccc32)o1`, for which the inhibition was 6.8%.

As for `Cc1ccc(O)c(C(=O)c2cnn(-c3ccccc3)c2)c1`, the inhibition was 12.6%. In the case of `CNc1nc(-c2ccccc2)cc(C)c1S(C)(=O)=O`, the inhibition was 56% (active). In the case of `COCc1ccc(CN2CCc3c([nH]c4ccccc34)C2CC(C)C)o1` (stereo unspecified) it was 52% (active). In the case of `CCOc1cc(N2CCOCC2)c(OCC)cc1NC(=O)Cc1cccc(OC)c1` it was 8.1%.

Take `O=C(CCN1C(=O)c2cccnc2C1=O)NC1CCCCCC1`: the inhibition was 9.7%. Take `Cc1cccc(-n2nnc3c(=O)n(CC(=O)Nc4cc(C)on4)cnc32)c1`: the inhibition is -4.2%. The figure for `CCC(=O)N(C1=C(NC(C)C)C(=O)c2ccccc2C1=O)C(C)C` is 58.2% (active); for `O=C(NCc1ccccc1)NC1CCCCC1` it is 5.5%. In the case of `CC(C)c1ccc(C2CC(=O)N3CN(Cc4ccco4)CSC3=C2C#N)cc1` (stereo unspecified) it was 76% (active); in that of `O=[N+]([O-])c1ccc(O)c(/C=N/Nc2ccccn2)c1`, -20.1%; in that of `O=C(Cc1ccc(F)cc1)N/N=C/c1ccccn1`, 16.5%. For `C=CCn1c(SCC(=O)NC(=O)NC)nnc1C1CCCCC1`, the inhibition is -11.2%. The figure for `O=[N+]([O-])c1cc(Cc2ccccc2)cc(C=Nc2ccc(N3CCOCC3)cc2)c1O` is 38.7%; for `CCc1ccc(Nc2nnc(SCC(=O)Nc3sccc3C(N)=O)s2)cc1` it is 11.1%; for `C=CCc1cc(/C=N/NC(=O)CSc2nnc(CCCc3ccc(OC)cc3)o2)cc(OC)c1O` it is -3.4%. In the case of `Cc1cc(C2=NNC(=NCCc3ccccc3)SC2)c(C)n1CC1CCCO1` (stereo unspecified), the inhibition is -32.7%. The figure for `COCc1ccc(CN2CCc3c([nH]c4ccccc34)C2C(C)(C)C)o1` (stereo unspecified) is 14.1%. The figure for `COc1ccccc1NC(c1cccnc1)c1ccc2cccnc2c1O` (stereo unspecified) is 51.7% (active); for `O=C(COC(=O)Cc1ccccc1[N+](=O)[O-])NCc1ccccc1Cl` it is -4%; for `c1ccc(-n2cccc2CNC2CCCCC2)cc1` it is -4.6%. Regarding `Oc1ccccc1N=Cc1sc2ccccc2c1Cl`, the inhibition is 56.6% (active). In the case of `Cc1cccc2cc(-c3nc4c(C)cccn4c3NCc3ccco3)c(=O)[nH]c12` it was 1.7%; in that of `Cc1ccc(C2N(C)c3ccccc3-c3nc4ccccc4n32)o1` (stereo unspecified), 3.8%; in that of `Cc1cc(C)nc(NS(=O)(=O)c2ccc(Br)s2)c1`, 42.1%.

For `CC(=O)Nc1ccc(NC(=O)CCC(=O)OCC(=O)c2ccc(C)c([N+](=O)[O-])c2)cc1`, the inhibition is -5.6%. Turning to `O=c1[nH]c2cc3c(cc2cc1C(c1nnnn1C1CCCC1)N1CCCc2ccccc21)OCCO3` (stereo unspecified), the inhibition was 27.2%. As for `N#CCCCN1C(=O)C(=C(C#N)C#N)c2ccccc21`, the inhibition is 59.5% (active). Regarding `Cc1ccc(-c2ccc(=O)n(CC(=O)NCCN3CCCCC3C)n2)cc1` (stereo unspecified), the inhibition is 60.7% (active). The figure for `CCOC(=O)C1=C(N)N2C(=O)C(C)SC2=C(C(=O)OC)C1c1cccc(OC)c1` (stereo unspecified) is 2.8%; for `COc1cc(CNn2cn[nH]c2=S)cc(Br)c1OCc1ccccc1F` it is 0.2%. For the compound `CCOc1cc(NC(=S)NCc2ccco2)c(OCC)cc1NC(C)=O`, the inhibition is 7.1%. For the compound `Cc1cc(C(=O)N/N=C/c2ccc3c(c2)OCO3)c(C)n1-c1ccc(F)cc1`, the inhibition was -30.4%. The figure for `O=c1[nH]c2ccccc2n2c(-c3ccccc3)nnc12` is 74.5% (active); for `O=c1c2ccccc2nc(-c2ccccc2Cl)n1O` it is -7.6%; for `CC(C)CC(N=Cc1c(O)c2ccccc2oc1=O)C(=O)O` (stereo unspecified) it is -10.2%. As to `CCc1nc2c(sc3nc4c(cc32)COC(C)(C)C4)c(=O)n1CCN(CC)CC`, the inhibition was 3.8%. The figure for `CCCN1C(=O)/C(=C\C=C2\N(CC)c3ccccc3C2(C)C)SC1=S` is 18.5%; for `O=C(N/N=C\c1c(O)ccc2ccccc12)c1ccc(S(=O)(=O)N2CCCCC2)cc1` it is -8.7%. As for `CCNC(=O)CC1C(=O)N(CC)C(=S)N1NC(=O)c1cccnc1` (stereo unspecified), the inhibition is -4.7%.

For the compound `CCOC(=O)c1ccc2c(c1)N(CC(=O)N1CCCCC1)C(=O)C(C)(C)O2`, the inhibition is 5.7%. The figure for `CC1(C)CC2CC(C)(CN2C(=O)C23CCC(C)(C(=O)O2)C3(C)C)C1` (stereo unspecified) is 9.1%; for `O=c1c2ccccc2sn1-c1ccc(S(=O)(=O)N2CCCC2)cc1` it is 5%; for `COc1ccc(-c2cccc(C(=O)NCC(=O)O)c2)cc1` it is 2.2%. For `COc1cc(C(=O)Oc2cccc(C)c2)cc(OC)c1OC`, the inhibition was 2.4%.

Regarding `CC1CC(C)CN(CC(=O)c2cccs2)C1` (stereo unspecified), the inhibition was -20.3%.

In the case of `CNC(=S)Nc1cccc2[nH]ncc12`, the inhibition is 2.6%. In the case of `CCN(C(=O)CSc1nnc(-c2c[nH]c3ccccc23)o1)C1CCS(=O)(=O)C1` (stereo unspecified) it was 4.2%.

Consider `CCC(C)(C)NC(=O)c1cc(C(=O)OC)cc([N+](=O)[O-])c1`, for which the inhibition was -6.6%. In the case of `N#C/C(=C/c1ccc(N2CCOCC2)o1)c1ccc(Br)cc1` it was 50.4% (active); in that of `CCOC(=O)c1ccc(S(=O)(=O)Nc2ccc3cn[nH]c3c2)cc1`, 24.1%. The figure for `O=C(CSc1ncn(-c2ccccc2)n1)Nc1nncs1` is 5.2%. As for `O=C(NC1=C(Nc2ccc(F)cc2)C(=O)c2ccccc2C1=O)c1ccc(Cl)cc1`, the inhibition is 55.3% (active). For the compound `COc1cccc(/C=N\NC(=O)C2C(=O)NCC2c2ccccc2)c1O` (stereo unspecified), the inhibition is -17%. In the case of `OCCCc1cn(-c2ccccc2)c2ccccc12` it was -13.6%; in that of `CCOc1cc(N2CCOCC2)c(OCC)cc1NC(=O)c1nc2nc(C)cc(C)n2n1`, 14.6%. The figure for `CCn1c(C)c(C(C)=O)c(N2CCN(c3ccc(OC)cc3)CC2)nc1=S` is 50.3% (active).

As for `CC(C)C[C@H](NC(=O)c1nc[nH]c1C(=O)NC(c1ccccc1)c1ccccc1)C(=O)OCc1ccccc1`, the inhibition is 15%.

With `O=C1C=C(Nc2cccc(O)c2)CC(c2ccco2)C1` (stereo unspecified), the inhibition was 12%. Take `Cc1ccc(NC2=C/C(=N/S(=O)(=O)c3cccs3)c3ccccc3C2=O)cc1`: the inhibition is 47.9%. The figure for `CCCn1c(SCC(=O)NCc2ccc(OC)cc2)n[nH]c1=O` is 11.2%; for `Cc1ccc(C(=O)NNc2cc(N3CCCC3)nc(N3CCCC3)n2)cc1` it is 51.4% (active); for `C/C(CC(=O)Nc1cccc(Cl)c1Cl)=N\NC(=O)c1ccccc1N` it is 3.3%.

Regarding `COc1cc(/C=C(/C#N)c2nc3ccccc3[nH]2)ccc1Oc1ncccc1[N+](=O)[O-]`, the inhibition was 11.5%. For the compound `Cc1ccccc1N=Nc1ccc(O)c2ncccc12`, the inhibition is 31.3%. The figure for `Cc1c(Cl)cccc1NC(=S)Nc1ccccn1` is 3.2%; for `N#CCC(=O)N/N=C/c1ccc(OC2CSC2)cc1` it is 6.6%. In the case of `Cc1c(NC(=O)CN2CCN(c3ccc(F)cc3)CC2)c(=O)n(-c2ccccc2)n1C`, the inhibition was 5.8%. For `C=CCN1C(=NC(=O)CCC)SC2CS(=O)(=O)CC21` (stereo unspecified), the inhibition is -8.2%.

With `O=C(O)C1CCCCC1C(=O)Nc1cccc2ccccc12` (stereo unspecified), the inhibition is 54.6% (active). In the case of `CC1(c2ccc(Cl)cc2Cl)OCC(Cn2ccnc2)O1` (stereo unspecified) it was 3.5%; in that of `NC(=O)CSc1nc2ccccc2nc1SCC(N)=O`, -6.6%.

Take `O=C(O)C1C2CCC(O2)C1C(=O)Nc1ccc(F)cc1` (stereo unspecified): the inhibition was -3.9%. With `Cc1cc(Nc2ccccc2)nc(N2CCOCC2)n1`, the inhibition was -4.3%. The figure for `O=C(O)Cc1c[nH]c2cccc(O)c12` is 51.5% (active).

Turning to `COc1ccccc1NC1=C(N2CCCCC2)C(=O)c2ccccc2C1=O`, the inhibition was 2.6%. With `COC(=O)c1ccccc1NC1=C/C(=N\S(=O)(=O)c2cccs2)c2ccccc2C1=O`, the inhibition is -25.4%. In the case of `CC(C)c1ccc(NC(=S)Nc2ccc3cn[nH]c3c2)cc1` it was 46.1%. For `COc1ccc(Br)cc1CN1CCN(C(=O)c2ccc(OC)c(OC)c2)CC1`, the inhibition was 2.3%. Consider `CCCCOc1ccc(Br)cc1CSC(=N)N`, for which the inhibition was -4.3%. The figure for `Cc1cc2c3c(c1)C1(C(=O)N3C(C)(C)CC2C)C(C#N)=C(N)Oc2cc(O)ccc21` (stereo unspecified) is 18.9%; for `Cc1ccc(S(=O)(=O)Cc2ccc(C(=O)N3CCc4ccccc4C3)o2)cc1` it is -0.7%; for `CCN1C(=O)N(C)C2(c3ccccc3)N(C)C(=O)N(C)C12c1ccccc1` (stereo unspecified) it is 12.7%.

Turning to `Cc1c(Nc2cc(N3CCCC(C)C3)c3nonc3c2[N+](=O)[O-])c(=O)n(-c2ccccc2)n1C` (stereo unspecified), the inhibition is 44.3%. In the case of `CC1(N2CCOCC2)C(=O)c2ccccc2C1=O` it was -17.3%; in that of `CCCCCCCCNc1nc(Cl)nc(NCCN2CCOCC2)n1`, -7.1%; in that of `CC1CCN(C(=O)CSc2nnc(CNc3ccc(F)cc3)n2Cc2ccco2)CC1`, 10.7%. For the compound `Cc1cc(C)c(S(=O)(=O)c2ccccc2)c(Cl)n1`, the inhibition was 5.7%. The figure for `COc1ccc2nc3ccccc3nc2c1NC(=O)c1ccc(Cl)cc1Cl` is 17.8%. The figure for `CCCCC(=O)Nc1cc2nn(-c3ccc(OC)cc3)nc2cc1C` is 10.9%; for `O=C(NC(=S)Nc1cc(C(F)(F)F)ccc1N1CCOCC1)c1sc2ccccc2c1Cl` it is 2.7%; for `COc1cc(/C=C(/C#N)c2nc3ccccc3c(=O)[nH]2)ccc1O` it is 13.6%. Consider `Cn1cnnc1SC/C(O)=C(\C#N)c1nc2ccccc2[nH]1`, for which the inhibition is 0.7%. Turning to `COc1ccccc1/C=C/C1=NC(=C\N(C)C)/C(=O)O1`, the inhibition is 56.8% (active). The figure for `CCCCS(=O)(=O)Nc1ccc(C)cn1` is 57.3% (active); for `Cc1ccccc1NC(=S)NC12CN3CN(CN(C3)C1)C2` it is 1.3%.
